Test [1] has as its target Rap guanine nucleotide exchange factor 3 (Homo sapiens) (UniProt O95398). The test can be described thus: Confirmatory qHTS for antagonist of cAMP-regulated guanine nucleotide exchange factor 3 (EPAC1) (AID 1645880). Further: nearly all actives have a fitted effect of over 55% in size. Further: potency means the concentration at half of the fitted maximal effect. Summed up:
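Nucleotide exchange uses 100 nM EPAC1, 250 nM RAP1B-BODIPY-GDP and 50 uM GDP, with compounds in a concentration-titration series. After 5 min at room temperature, fluorescence (480 nm ex/540 nm em) is read every 5 min for 30 min. Data are normalized to control ATA and DMSO.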
In general terms: qHTS replaces the single test concentration by a dilution series.

Test [2] shares this target. The experiment in a line: Confirmatory qHTS for agonist of cAMP-regulated guanine nucleotide exchange factor 3 (EPAC1) (AID 1645881). Further: nearly all actives have a fitted effect of over 75% in size. Further: potency means the concentration at half of the fitted maximal effect.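 On activation: EPAC1 catalysed release of BODIPY-GDP from Rap1B seen as fluorescence loss; 100% = effect of cAMP agonist control.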
Test [3] addresses Rap guanine nucleotide exchange factor 4 (Homo sapiens) (UniProt Q8WZA2). The test can be described thus: Confirmatory qHTS for agonist of cAMP-regulated guanine nucleotide exchange factor 4 (EPAC2) (AID 1645884).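 Further: nucleotide exchange releases bodipy-GDP from Rap1 and this lowers its fluorescence; nearly all actives have a fitted effect of over 65% in size.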 Further: potency means the concentration at half of the fitted maximal effect. On activation: on the % scale 0 is the no-effect control and ±100 the full control effect.
Test [4] shares this target. The experiment in a line: Confirmatory qHTS for antagonist of cAMP-regulated guanine nucleotide exchange factor 4 (EPAC2) (AID 1645885). Further: nearly all actives have a fitted effect of over 25% in size. Further: potency means the concentration at half of the fitted maximal effect. On activity change, negative = inhibition: on the % scale 0 is the no-effect control and ±100 the full control effect.
For test [5], the target named is Rap guanine nucleotide exchange factor 3 (Homo sapiens) (UniProt O95398). The test can be described thus: Counterscreen qHTS for antagonist of cAMP-regulated guanine nucleotide exchange factor 3 (EPAC1) (AID 1645888).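 Further: fluorescence loss as bound BODIPY-GDP is released from Rap1B; % of control where 0% means no effect.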 Put shortly: (§1)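 Rap1B-BODIPY-GDP 250 nM + GDP 50 uM; cpds 7-pt, final 9.74 nM–152 uM (activator mode) or from 7.32 nM upwards (inhibitor mode); RT; FI 480/540 nm at 5 and 30 min, then ± cAMP, reread.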
Chain of Rap guanine nucleotide exchange factor 3 (Homo sapiens) (O95398 whole entry, looked up): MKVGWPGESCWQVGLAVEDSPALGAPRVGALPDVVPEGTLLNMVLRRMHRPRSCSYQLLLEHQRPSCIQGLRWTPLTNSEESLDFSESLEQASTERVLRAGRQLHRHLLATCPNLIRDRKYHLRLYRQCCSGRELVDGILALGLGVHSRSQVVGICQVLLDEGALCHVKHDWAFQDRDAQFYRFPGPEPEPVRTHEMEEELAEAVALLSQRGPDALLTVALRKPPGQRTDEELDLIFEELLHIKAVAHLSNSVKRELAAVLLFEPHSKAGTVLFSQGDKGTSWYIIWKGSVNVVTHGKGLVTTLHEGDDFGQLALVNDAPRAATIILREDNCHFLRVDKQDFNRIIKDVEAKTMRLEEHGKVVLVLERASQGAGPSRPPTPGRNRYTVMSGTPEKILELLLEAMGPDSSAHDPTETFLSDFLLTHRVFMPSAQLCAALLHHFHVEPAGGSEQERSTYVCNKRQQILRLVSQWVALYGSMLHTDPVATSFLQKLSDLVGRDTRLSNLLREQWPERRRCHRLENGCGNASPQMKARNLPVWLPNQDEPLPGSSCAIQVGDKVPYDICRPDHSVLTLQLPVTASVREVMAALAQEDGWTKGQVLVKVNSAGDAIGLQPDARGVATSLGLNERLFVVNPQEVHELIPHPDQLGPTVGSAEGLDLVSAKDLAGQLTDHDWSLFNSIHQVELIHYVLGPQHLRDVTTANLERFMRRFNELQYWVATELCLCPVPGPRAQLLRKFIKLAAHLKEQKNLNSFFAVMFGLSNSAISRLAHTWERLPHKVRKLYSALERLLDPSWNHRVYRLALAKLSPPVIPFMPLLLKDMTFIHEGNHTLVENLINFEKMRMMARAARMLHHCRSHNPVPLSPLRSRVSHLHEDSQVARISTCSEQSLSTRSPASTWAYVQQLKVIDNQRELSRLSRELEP

Test [6] shares this target. The experiment in a line: Counterscreen qHTS for agonist of cAMP-regulated guanine nucleotide exchange factor 3 (EPAC1) (AID 1645889). Further: nearly all actives have a fitted effect of over 40% in size. Further: potency means the concentration at half of the fitted maximal effect. On activation: % of control where 0% means no effect. Summed up:
as §1
For orientation: A counterscreen serves to expose hits that act by an unwanted route or on another target.

Test [7] addresses Tumor susceptibility gene 101 protein (Homo sapiens) (UniProt Q99816). The experiment in a line: qHTS Assay for Iinhibitors of HIV-1 Budding by Blocking the Interaction of PTAP/TSG101: Hit Validation (AID 651600). Further: on the % scale 0 is the no-effect control and ±100 the full control effect; nearly all actives have a fitted effect of over 70% in size. Summed up: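 Fluorescence polarization binding assay: Tsg101 binding domain (10 uM) mixed with compounds and FITC-labeled PTAP peptide (50 nM) in HEPES pH 7.5, 0.15 M NaCl, 0.01% Tween 20, EDTA, TCEP; 20 min at r.t.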

Results filed as inconclusive are left out. Values without a mark were called inactive. Activity calls are given as the source filed them. The call rests on the fitted dose curve; in most records, active means well fitted curve in the direction sought with a large enough effect; inconclusive means small, poorly fitted or top-dose-only effect, or another doubt; inactive means no such curve, though single readings can be large; an effect the other way counts as inactive or inconclusive.

Chain of Rap guanine nucleotide exchange factor 4 (Homo sapiens) (Q8WZA2 whole entry, looked up): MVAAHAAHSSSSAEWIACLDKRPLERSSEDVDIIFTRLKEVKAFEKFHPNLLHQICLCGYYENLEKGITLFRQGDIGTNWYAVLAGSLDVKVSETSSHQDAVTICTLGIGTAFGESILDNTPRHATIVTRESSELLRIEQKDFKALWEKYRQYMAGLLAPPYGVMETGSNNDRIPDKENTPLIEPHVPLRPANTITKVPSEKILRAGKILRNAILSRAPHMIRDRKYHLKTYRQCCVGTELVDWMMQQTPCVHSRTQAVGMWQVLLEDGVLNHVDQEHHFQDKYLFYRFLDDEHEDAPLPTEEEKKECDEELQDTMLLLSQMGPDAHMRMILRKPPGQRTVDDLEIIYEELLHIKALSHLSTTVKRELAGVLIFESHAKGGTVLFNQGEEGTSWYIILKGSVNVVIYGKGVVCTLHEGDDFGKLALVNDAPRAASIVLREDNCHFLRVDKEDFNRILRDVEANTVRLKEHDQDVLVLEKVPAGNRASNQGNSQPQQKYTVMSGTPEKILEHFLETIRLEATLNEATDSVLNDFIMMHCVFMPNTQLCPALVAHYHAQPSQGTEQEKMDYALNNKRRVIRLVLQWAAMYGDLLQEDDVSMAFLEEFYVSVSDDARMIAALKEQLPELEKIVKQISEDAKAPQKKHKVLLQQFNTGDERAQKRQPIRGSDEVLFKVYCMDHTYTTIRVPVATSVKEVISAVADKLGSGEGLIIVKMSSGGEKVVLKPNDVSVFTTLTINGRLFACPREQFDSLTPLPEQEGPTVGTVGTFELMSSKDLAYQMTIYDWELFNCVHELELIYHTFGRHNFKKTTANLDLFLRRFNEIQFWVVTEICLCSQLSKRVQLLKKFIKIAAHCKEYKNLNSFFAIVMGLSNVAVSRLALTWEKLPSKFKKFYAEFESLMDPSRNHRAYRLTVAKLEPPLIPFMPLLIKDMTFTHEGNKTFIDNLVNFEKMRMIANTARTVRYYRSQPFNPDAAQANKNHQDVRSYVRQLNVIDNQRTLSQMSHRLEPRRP
Chain of Tumor susceptibility gene 101 protein (Homo sapiens) (Q99816 whole entry, looked up, the tested form may be a part): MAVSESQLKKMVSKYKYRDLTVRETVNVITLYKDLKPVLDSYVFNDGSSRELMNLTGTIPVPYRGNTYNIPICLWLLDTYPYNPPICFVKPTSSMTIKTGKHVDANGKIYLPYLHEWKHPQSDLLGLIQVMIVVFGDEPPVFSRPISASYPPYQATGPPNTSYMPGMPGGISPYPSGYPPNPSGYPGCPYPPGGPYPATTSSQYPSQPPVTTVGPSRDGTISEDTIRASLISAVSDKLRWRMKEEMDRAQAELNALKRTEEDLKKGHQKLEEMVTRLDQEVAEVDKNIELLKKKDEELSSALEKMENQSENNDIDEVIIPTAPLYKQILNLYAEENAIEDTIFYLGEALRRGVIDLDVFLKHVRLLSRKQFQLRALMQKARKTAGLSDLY

As to `O=Cc1c(C(=O)O)n(Cc2ccc(Cl)cc2)c2ccccc12`, the Potency result in test [1], in test [2] and in test [3] was “inactive” throughout. Further, the Potency in test [4] is 42.6 µM (active); in test [6] it was 15.8 µM (active). In addition, the outcome in test [5] was inactive.
In the case of `COc1ccc(-n2c(O)c(/C=C/C=Nc3ccccc3)c(=O)[nH]c2=O)cc1`, the Potency result in test [1] is “inactive”. In addition, the Potency in test [2] was 100 µM (active); in test [3] it was 89.1 µM (active); in test [4], 16.9 µM (active); in test [6] it was 35.5 µM (active). For the same molecule, the molecule was classed as inactive in test [5].
Regarding `O=C1NCN(c2ccccc2)C12CCN(C(c1cc3ccccc3o1)c1nnnn1C1CCCC1)CC2` (stereo unspecified), the Potency entry in test [1] and in test [2] was “inactive” throughout. The activation in test [3] is 13.1% [at 17.1 µM, percent relative to cAMP agonist control]. Also, the activity change, negative = inhibition in test [4] was -12.5% [at 12.7 µM]; in test [5], -0.487% [at 30.8 µM].
For `CCN(CC)C(=O)Cn1cc(C=C2C(=O)N(C)C(=O)N(C)C2=O)c2ccccc21`, the Potency entry in test [7] and in test [2] was “inactive” in each case. Also, the Potency in test [1] is 79.4 µM (active). The activation in test [3] was 4.19% [at 17.1 µM, percent relative to cAMP agonist control]. For the same molecule, the activity change, negative = inhibition is 3.22% [at 12.7 µM] in test [4] and -5.5% [at 30.8 µM] in test [5].
`COC(=O)C1=C(c2ccc3ccccc3c2)C[C@@H]2CC[C@H]1N2C(=O)NC1CC1`: the Potency entry in test [1], in test [2], in test [3], in test [4] and in test [6] was “inactive” throughout. For the same molecule, in test [5], the call was inactive.
As for `CN1C(=O)/C(=C/c2cccn2-c2ccc3ccccc3c2)C(=O)NC1=S`, in test [1], the Potency was 33.8 µM (active). The Potency entry in test [2], in test [3], in test [4] and in test [6] was “inactive” throughout. Further, the molecule was called inactive in test [5].
Regarding `Cn1cc(C=C2C(=O)NC(=O)NC2=O)c2ccccc21`, the Potency result in test [1] and in test [6] was “inactive” each time. In addition, the Potency in test [2] is 79.4 µM (active); in test [3], 63.1 µM (active); in test [4], 75.7 µM (active). In addition, in test [5], the molecule was called inactive.
In the case of `COc1cccc(-n2c(/C=C/c3ccc(O)c(O)c3)nc3ccccc3c2=O)c1`, in test [1], the Potency was 31.6 µM (active). In addition, in test [2], the Potency entry was “inactive”. The activation in test [3] is 9.04% [at 17.1 µM, percent relative to cAMP agonist control]. Moreover, the activity change, negative = inhibition in test [4] was -22.6% [at 12.7 µM]; in test [5], 2.65% [at 30.8 µM].
Consider `COCCCn1c(N)c(C(=O)NCCC(C)C)c2nc3ccccc3nc21`, for which, in test [1], the Potency is 56.2 µM (active). Also, the Potency result in test [2] was “inactive”. Besides, the activation in test [3] was 8.34% [at 17.1 µM, percent relative to cAMP agonist control]. In addition, the activity change, negative = inhibition was -14.1% [at 12.7 µM] in test [4] and 2.52% [at 30.8 µM] in test [5].

Source of the values: PubChem BioAssay (NCATS).
